Inconclusive results are not listed. Unmarked numbers belong to inactive results. The source made the active and inactive calls. The call rests on the fitted dose curve; in most records, active means well fitted cell-killing curve with a large enough effect; inconclusive means small, poorly fitted or top-dose-only effect; inactive means flat fitted curve, though single readings scatter.
Assay: Cellular viability qHTS for adrenocortical cancer (ACC) cell line NCI-H295R (AID 1963990); further: nearly all actives have a fitted effect of over 60% in size;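 on activity change, negative = viability loss: 0% = DMSO only wells and -100% = full killing with cytotoxic reference compound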
Settings: CellTiter-Glo ATP luminescence, 48 h; series mostly up to 46.1 µM; activity change, negative = viability loss: at the top concentration
Outline: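 Viability of NCI-H295R after 48 h of treatment (final up to 46 uM) measured through cellular ATP luminescence.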
Potency means the concentration at half of the fitted maximal effect.

Compound	activity change, negative = viability loss	Potency
CCCc1c(OCCCCc2nn[nH]n2)ccc(C(C)=O)c1O	-1.7%	
CCCN1C[C@H](CSC)C[C@@H]2c3cccc4[nH]cc(c34)C[C@H]21	-16.6%	
COc1ccc([C@@H](O)[C@@H](C)Oc2ccc([C@H]3O[C@H](c4ccc(O[C@H](C)[C@H](O)c5ccc(OC)c(OC)c5)c(OC)c4)[C@H](C)[C@H]3C)cc2OC)cc1OC		1.78 µM (active)
CCC(C)CNCC(=O)N1CCc2sccc2C1c1cccc(C)n1 (centres undefined)	-0.661%	
CCCCC[C@H](O)/C=C/[C@H]1[C@H](O)CC(=O)[C@@H]1CCCCCCC(=O)O	3.4%	
C=CC(=O)N1C[C@H](Nc2ncnc3[nH]ccc23)CC[C@@H]1C	-3.68%	
O=C(OCC(COC(=O)c1cccnc1)(COC(=O)c1cccnc1)COC(=O)c1cccnc1)c1cccnc1	-26.9%	
Cc1ccc(O)c2ncccc12		20.6 µM (active)
OC(CCCN1CCCCC1)(c1ccccc1)c1ccccc1	-14.6%	
C[C@H]1C[C@@H]2[C@H]([C@@H](O)C[C@@]3(C)[C@H]2CC[C@]3(O)C(=O)CO)[C@@]2(C)C=CC(=O)C=C12		inactive
Cc1ccc(NS(=O)(=O)c2ccc3c(c2)C2C=CCC2C(c2ccc(C(=O)O)cc2)N3)cc1C (centres undefined)	-0.155%	
CN1CC[C@H](c2c(O)cc(O)c3c(=O)cc(-c4ccccc4Cl)oc23)[C@H](O)C1		0.103 µM (active)
CC(C)CCOC(=O)c1ccc(N(C)C)cc1	13.4%	
CCCCCCCCCCCCOCCO	-23.2%	
CN1CCC[C@@H]1Cc1c[nH]c2ccc(CCS(=O)(=O)c3ccccc3)cc12	-0.723%	
COCCNCc1ccc(-c2cc3nccc(Oc4ccc(NC(=O)C5(C(=O)Nc6ccc(F)cc6)CC5)cc4F)c3s2)nc1		3.16 µM (active)
OCc1ccc(Cl)cc1Cl	-25.2%	
CCc1oc2ccccc2c1C(=O)c1cc(I)c(O)c(I)c1		6.51 µM (active)
O=C(Nc1ccccc1)Nc1ccc(-c2ccc(C(=O)[C@@H]3CCC[C@H]3C(=O)O)cc2)cc1	-0.0718%	
CC(=O)Oc1cccc2c1C(=O)c1c(OC(C)=O)cc(C(=O)O)cc1C2=O	-22.4%	
CC#Cc1cncc(-c2ccc3c(c2)[C@@]2(N=C(C)C(N)=N2)C2(CCC(OC)CC2)C3)c1 (some centres undefined)	15.1%	
CN1C(=O)N[C@@H](Cc2c[nH]c3c(Cl)cccc23)C1=O	0.691%	
CC[C@H]1OC(=O)[C@H](C)C(=O)[C@H](C)[C@@H](O[C@H]2O[C@H](C)C[C@H](N(C)C)[C@H]2O)[C@](C)(OC)C[C@@H](C)C(=O)[C@H](C)[C@H]2N(CCCCn3cnc(-c4cccnc4)c3)C(=O)O[C@]12C	-8.3%	
C[C@]12CC[C@@H]3c4ccc(O)cc4CC[C@H]3[C@@H]1C[C@@H](O)[C@@H]2O	-20%	
CO[C@H]1C=CO[C@@]2(C)Oc3c(C)c(O)c4c(O)c(c(/C=N/N5CCN(C)CC5)c(O)c4c3C2=O)NC(=O)/C(C)=C\C=C[C@H](C)[C@H](O)[C@@H](C)[C@@H](O)[C@@H](C)[C@H](OC(C)=O)[C@@H]1C	-23.5%	
CC(Oc1c(Cl)cccc1Cl)C1=NCCN1 (centres undefined)	-22.6%	
CN1C(CSCC(F)(F)F)Nc2cc(Cl)c(S(N)(=O)=O)cc2S1(=O)=O (centres undefined)	11.9%	
CO/N=C1\CN(c2nc3c(cc2F)c(=O)c(C(=O)O)cn3C2CC2)CC1CN (centres undefined)	0.355%	
C=CC[N+]1([C@H]2C[C@H]3[C@@H]4CC[C@H]5C[C@H](OC(C)=O)[C@@H](N6CCCCC6)C[C@]5(C)[C@H]4CC[C@]3(C)[C@H]2OC(=O)CC)CCCCC1	-9.43%	
